# Bioassay records deposited in PubChem by National Center for Advancing Translational Sciences (NCATS).
# Shiga inhibitor: A qHTS for Small Molecule Inhibitors of Shiga Toxin; Vero cells, Shiga toxin protein synthesis inhibition reporter; inhibition, % at 38.7 µM; hit rate 9.2% among 290,000; AID 2315, 2010; in the data active = inhibition mostly above about 28%, no sharp cut-off; inactive = mostly below about 43%
# AMA1 RON2 block: qHTS for Inhibitors of AMA1-RON; Towards Development of Antimalarial Drug Lead: Primary Screen; Plasmodium falciparum AMA1 (3D7) - RON2 peptide interaction; AlphaScreen AMA1-biotinylated RON2 peptide binding; hit rate 0.2% among 360,000; AID 720542, 2013; Potency, µM (series often up to 58.2 µM), hits mostly inhibitors; also: nearly all actives have a fitted effect of over 45% in size
#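 AMA1 (3D7) with his tag at 25 nM final met compounds first, then biotinylated RON2 peptide at 25 nM; detection used donor plus acceptor beads, 10 µg/mL apiece, read by AlphaScreen after 30 min at room temperature.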
# Pf growth 48h: Primary qHTS for delayed death inhibitors of the malarial parasite plastid, 48 hour incubation; P. falciparum luciferase growth in erythrocytes, 48 h; hit rate 5.9% among 310,000; Potency, µM (highest dose often 28.7 µM), actives largely listed as inhibitors
#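 In quantitative HTS format, infected erythrocytes bearing luciferase-reporter parasites were treated for a single generation at 37 C. Luminescence after adding detection reagent served as the growth measure.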
# SARS PLpro yeast: qHTS of Yeast-based Assay for SARS-CoV PLP. S. cerevisiae expressing SARS-CoV PLpro, growth rescue. Potency, µM (titrated, usually from 32.9 µM), hits mostly activators. hit rate 0.19% among 330,000; calls by dose curve; also: nearly all actives have a fitted effect of over 55% in size
# Cycloheximide cs: Cycloheximide Counterscreen for Small Molecule Inhibitors of Shiga Toxin; cell reporter, cycloheximide protein synthesis inhibition counterscreen; max response, %; hit rate 12% among 300,000; in the data active = max response mostly above about 13%, no sharp cut-off; inactive = mostly below about 14%; also: read at 38.3 µM for the half of the compounds with a filed dose
# Pf growth 96h: Primary qHTS for delayed death inhibitors of the malarial parasite plastid, 96 hour incubation; AID 504834, 2011; hit rate 6.9% among 320,000; Potency, µM (titrated, usually from 28.7 µM), hits mostly inhibitors; P. falciparum luciferase reporter growth, 96 h
#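 Two parasite generations (96 h, 37 C, 5% CO2) of compound exposure in infected erythrocytes (0.05% parasitemia, 2% hematocrit). Luciferase-reporter P. falciparum; decreased luminescence indicates inhibited growth, aimed at apicoplast-acting delayed death.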
# A number is an active result; i = inactive; ? = inconclusive; nt = no result given. Sampled rows, rich in hits. Any-hit rate of the full collection: about 19%. Unless noted, calls follow the shape of the dose curve; as a rule, active = well fitted curve in the direction sought with a large enough effect; inconclusive = small, poorly fitted or top-dose-only effect, or another doubt; inactive = no such curve, though single readings can be large; an effect the other way counts as inactive or inconclusive.
SMILES,Shiga inhibitor,AMA1 RON2 block,Pf growth 48h,SARS PLpro yeast,Cycloheximide cs,Pf growth 96h
COc1ccccc1NC(=O)CN1CCN(c2ccccc2)CC1,i,i,i,i,i,?
O=C(NC1CCCCCC1)c1c(O)nc2sccn2c1=O,nt,i,6.6µM,i,nt,4.7µM
COc1cccc(CNc2ccc(Br)cn2)c1O,72,i,i,i,43,i
COc1ccc(OC)c(-c2csc(N(C)C(=O)Cc3ccccc3)n2)c1,i,i,?,i,i,?
CCOC(=O)C1(C)CCCCCN1C(=O)c1ccco1 (stereo not given),nt,i,nt,nt,nt,nt
C=CCn1c(O)c(N=NC(=S)Nc2ccc(OC)c(Cl)c2)c2ccccc21,i,i,3.7µM,i,i,i
COCC(C)n1c(SCC(=O)NC(=O)NCc2ccccc2)nc2ccccc2c1=O (stereo not given),nt,i,nt,i,nt,nt
CCOC(=O)CNC(=O)N1CCC(CCOc2ccccc2)(C(=O)OCC)CC1,nt,i,i,i,i,8.28µM
c1coc(-c2nc(N=C3N=c4ccccc4=N3)[nH]c2-c2ccco2)c1,nt,i,nt,nt,nt,nt
O=C(Nc1nnc([C@@H]2C[C@H](O)[C@@H](CO)O2)s1)c1ccccc1Cl,nt,i,nt,nt,nt,nt
COc1cccc(COC(=O)c2cc(S(=O)(=O)N3CCCCC3)ccc2N2CCOCC2)c1OC,nt,i,6.57µM,i,nt,?
COc1cc2c(cc1OC)C(C)N(C(=O)c1cc3c(C)cc(C)cc3[nH]1)CC2 (stereo not given),i,i,10.4µM,i,i,13.1µM
COCC1CCN(C(=O)c2ccc3nc(Cc4cccc(Cl)c4)oc3c2)CC1,nt,i,nt,nt,nt,nt
CSC1=NC=C(C#N)C2=NC(c3ccc(Cl)cc3)NN12 (stereo not given),nt,i,nt,nt,nt,nt
CC(Oc1ccc(C(=O)NCCc2ccccc2)cc1)C(=O)O (stereo not given),i,i,i,i,i,nt
COc1ccccc1NC(=O)CSc1ccc(-c2ccccn2)nn1,i,i,?,i,13.0,?
COc1cccc(C(Nc2ccccn2)c2c(NC(=O)c3ccco3)sc(C)c2C)c1 (stereo not given),i,i,8.3µM,i,i,?
On1c(-c2ccc(Cl)cc2)nc2ccccc21,63,i,i,i,43,?
COc1ccc(NC(=O)CSc2nnc(Cc3cccn3C)n2-c2ccc(OC)cc2)cc1,i,i,?,i,i,?
Cc1cccc(C(=O)Nc2sc3c(c2C#N)CCCCC3)c1,85,i,i,i,44,i
CN(C)C(Cc1ccccc1)C(=O)c1ccccc1 (stereo not given),65,i,i,i,33,?
Cc1cc(Cl)ccc1OCC(=O)NCC(c1cccs1)N1CCOCC1 (stereo not given),nt,i,13µM,i,nt,?
CCCCN1CNC(=S)N(c2ccccc2OCC)C1,i,i,i,i,i,?
Cc1ccccc1C(=O)Nc1ccccc1,i,i,i,i,i,?
Cc1nc(-c2ccccc2)cs1,i,i,nt,i,i,i
SMILES,Shiga inhibitor,AMA1 RON2 block,Pf growth 48h,SARS PLpro yeast,Cycloheximide cs,Pf growth 96h
CN(c1ccccc1)S(=O)(=O)c1cccc(C(=O)Nc2ccc3c(c2)CCC3)c1,81.9,i,?,i,20.5,?
Cc1cc(Oc2cc(N)cc([N+](=O)[O-])c2)ccc1Cl,i,i,i,i,i,8.3µM
CN(CC(=O)Nc1ccc(F)cc1)C(=O)c1ccc(OCc2cn3ccccc3n2)cc1,nt,i,nt,i,nt,nt
O=S(=O)(c1ccc(Cl)s1)N1CCCc2cccc(O)c21,84,i,nt,i,50,i
ONC=Nc1cccc2nonc12,i,i,i,i,i,i
COc1ccc(S(=O)(=O)n2nc(-n3c(C)ccc3C)c3c(F)cccc32)cc1OC,i,i,5.86µM,i,i,?
O=C(Nc1ccon1)Nc1ccc(Cl)cc1Cl,41.7,i,i,i,24.5,i
